# What was measured:
# Assay in all cases: PBM binding z-score (relative to random genomic background probes); higher = stronger binding; sequences stand for … in GC…GCGATTGACAGCGTAGAATGAAGG
# [1] = tested on: FXR:RXRa (NR concentration 270 nM, RXRa partner concentration 90 nM)
# Method in brief: (§1)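 Probes were double-stranded and carried 34-nt variable regions with direct-repeat seeds, single-nucleotide variants, half-site ablations and random human genomic background sequences, printed on custom Agilent 4×180K protein-binding microarrays. Arrays were incubated 1 h with ligand-free nuclear receptor dimers in PBS pH 7.4, 2% milk, 0.02% Triton X-100, 1 mM DTT, 0.2 mg/mL BSA and 0.4 mg/ml salmon testes DNA. Antibodies against each partner (one per run) detected binding, and scanned fluorescence was regression-normalized. Binding z-scores use the random background probes as reference.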
# [2] = tested on: LXRa:RXRa (NR concentration 270 nM, RXRa partner concentration 90 nM)
# Method in brief: as §1
# [3] = tested on: LXRa homodimer (NR concentration 270 nM)
# Method in brief: as §1
# [4] = tested on: LXRb:RXRa (NR concentration 270 nM, RXRa partner concentration 90 nM)
# Method in brief: as §1
# [5] = tested on: LXRb homodimer (NR concentration 270 nM)
# Method in brief: as §1
# [6] = tested on: PPARa:RXRa (NR concentration 270 nM, RXRa partner concentration 90 nM)
# Method in brief: as §1
# [7] = tested on: PPARg:RXRa (NR concentration 180 nM, RXRa partner concentration 90 nM)
# Method in brief: as §1
# [8] = tested on: PPARg:RXRa 270nM:90nM, anti-RXR (NR concentration 270 nM, RXRa partner concentration 90 nM)
# Method in brief: as §1
# [9] = tested on: PPARg:RXRa 30nM:10nM, anti-RXR (NR concentration 30 nM, RXRa partner concentration 10 nM)
# Method in brief: as §1
# [10] = tested on: PPARg:RXRa 90nM:30nM, anti-RXR (NR concentration 90 nM, RXRa partner concentration 30 nM)
# Method in brief: as §1
# [11] = tested on: PPARg:RXRa DBDmut IVT, anti-RXR (DBD mutation: RXRa K156A/R161A, NR concentration 270 nM, RXRa partner concentration 90 nM)
# Method in brief: as §1
# [12] = tested on: PPARg:RXRa IVT, anti-PPARg (NR concentration 270 nM, RXRa partner concentration 90 nM)
# Method in brief: as §1
# [13] = tested on: PPARg DBDmut:RXRa IVT, anti-PPARg (DBD mutation: PPARg1 K132A/R137A, NR concentration 270 nM, RXRa partner concentration 90 nM)
# Method in brief: as §1
# [14] = tested on: PPARg DBDmut IVT, anti-PPARg (DBD mutation: PPARg1 K132A/R137A, NR concentration 270 nM)
# Method in brief: as §1
# [15] = tested on: PPARg homodimer (NR concentration 180 nM)
# Method in brief: as §1
# [16] = tested on: PXR:RXRa (NR concentration 270 nM, RXRa partner concentration 90 nM)
# Method in brief: as §1
# [17] = tested on: PXR homodimer (NR concentration 270 nM)
# Method in brief: as §1
# [18] = tested on: RARa:RXR (NR concentration 270 nM, RXRa partner concentration 90 nM)
# Method in brief: as §1
# [19] = tested on: RARa homodimer (NR concentration 270 nM)
# Method in brief: as §1
# [20] = tested on: RARb:RXRa (NR concentration 270 nM, RXRa partner concentration 90 nM)
# Method in brief: as §1
Sequence,PBM binding z-score [1],PBM binding z-score [2],PBM binding z-score [3],PBM binding z-score [4],PBM binding z-score [5],PBM binding z-score [6],PBM binding z-score [7],PBM binding z-score [8],PBM binding z-score [9],PBM binding z-score [10],PBM binding z-score [11],PBM binding z-score [12],PBM binding z-score [13],PBM binding z-score [14],PBM binding z-score [15],PBM binding z-score [16],PBM binding z-score [17],PBM binding z-score [18],PBM binding z-score [19],PBM binding z-score [20]
GCTAGCAGGCCATTTGTGTCACTCAATGACGGGC,-0.539,-0.568,-1.12,-1.03,-0.864,-0.398,0.274,-0.38,-0.669,-0.744,1.46,0.556,-0.775,-0.917,-0.822,-0.691,-0.552,-0.532,-0.827,0.161
TCGAGTAGGTTAGGCGCATTCAGAATGGCGTCGA,-0.434,-0.29,-0.682,-0.547,-1.16,0.216,-0.326,0.786,0.835,0.489,1.8,0.832,-1.24,-1.21,-1.2,-0.58,-0.715,-0.497,-1.02,0.105
CCGACTGGGGCATAAGGTTACAATAAGCCAGCCC,0.415,1.46,-0.348,0.936,-0.85,1.9,2.58,3.36,0.985,2.68,3.12,3.35,-1.72,-1.42,0.586,0.38,-0.291,1.17,-0.0919,1.58
CCTCCGAGGACAACAGGAGGTCAGAGCTGCCAGA,1.35,2.3,2.21,1.51,-0.302,2.02,0.575,0.211,-0.642,-0.107,-0.0648,0.335,-1.15,-1.76,1.29,2.17,0.291,2.7,-0.117,2.88
CGTGCAAGGTCAATGCTAGGTCAGTGAAAGCATT,6.79,5.7,1.91,4.42,0.212,5.53,4.26,5.03,1.47,3.77,3.32,4.08,0.426,-0.53,3.59,4.91,0.967,6.46,0.996,5.34
GCAGACAGGTGAAGCGCAGGTAACTCAGGGTGGC,-0.663,-0.276,-0.718,-0.713,-1.29,-0.0823,0.129,-0.656,-1.07,-0.9,0.302,0.226,-0.748,-1.21,-0.277,-0.484,-0.646,-0.125,-1.03,0.497
TCCAGTTGGTCACGGAGGTCACACACGACGGGTA,3.34,3.57,2.25,3.33,0.101,3.95,3.15,3.83,2.94,3.43,2.14,3.9,0.387,0.563,2.63,4.5,1.2,4.33,0.942,4
CGTCCAAGGTCAAGGTCAGTGACAGAGACTCGAA,7.96,5.86,1.34,4.71,0.819,5.76,6.3,6.48,2.85,4.82,4.03,4.87,1.18,-0.455,4.7,5.25,1.84,5.72,2.23,5.75
ACTAGTTGGTCAGCTGTGGTCACACACAATTCGG,0.168,-0.0982,-0.159,-0.0787,-0.362,0.0515,0.536,0.0705,-0.147,-0.158,1.14,0.902,0.0939,0.115,0.101,0.312,-0.402,0.442,0.116,1.23
ACTCGGAGGACATAGGTCAGAGCTACGCCAGTGA,1.33,1.54,0.379,1.13,-0.23,2.89,3.73,4.68,2.29,3.87,0.107,1.88,-0.386,0.0927,0.895,1.15,0.0875,1.9,0.402,2.31
CCTGATAGGTCATGGTCAGCTAATCTACAGTATG,5.33,4.19,0.689,3.39,0.182,4.96,3.65,3.99,1.25,2.81,3.61,2.99,1.15,0.715,2.24,2.79,0.473,4.02,1.43,4.18
CAAACTAGGTCAAGGTCAGAGTCGGTTTGTGCCA,5.93,4.35,1.98,3.26,0.405,5.7,9.05,7.77,6.36,8.17,8.39,8.85,4.94,5.19,4.13,4.13,1.18,4.4,2.46,5.06
ATCTCTAGGTAAACGTTCAGTGAATCCCGAGGAT,-0.236,-0.144,-0.301,-0.282,0.657,0.613,1.14,2.17,1.01,1.75,3.11,2.05,0.531,0.761,0.198,-0.434,-0.237,-0.544,-0.155,0.26
AGAACGCGGGCACGCTGAGTTGATAGCAGAGTAG,-0.237,-0.318,-0.326,-0.68,-1.1,-0.532,0.363,-0.844,-0.786,-0.727,0.0817,-0.217,-0.65,-1.15,-0.455,-0.502,-0.289,-0.215,-0.302,0.31
TCTGCTAGGTCAGTTGGCCAGCTAACGAGCTGCC,0.857,0.327,-0.78,-0.127,-0.163,1.2,-0.0379,1.3,0.758,1.1,2.81,2.82,0.783,0.614,-0.509,-0.116,-0.845,0.0154,-1.78,3.44
TTACCAAGGTGAGCTGAGGTCGTTCATCCAACTC,1.08,1.32,0.0661,0.862,-1.08,1.68,0.347,1,0.0261,0.463,1.05,2.17,-0.164,-0.434,-0.159,5.33,0.906,1.82,-0.552,1.74
AATACAGGGTCACTAGGCTAGAGTAGGTACGAAT,6.21,5.05,0.889,3.9,0.775,5.9,7.63,6.19,2.53,5.09,3.32,5.41,1.74,1.68,2.15,2.96,0.638,3.99,1.21,4.28
CTCGAAAGGTCCTGCTCAGGTGAGTATACCAAAC,0.485,0.0121,-0.23,0.151,-0.603,0.515,-0.342,0.119,-0.0279,-0.0509,-0.108,0.189,0.172,-0.54,-0.47,-0.11,-0.684,0.631,-0.103,1.06
GGAACGAGGGCAACTTGATAGCAGAGTTTGATGG,0.815,0.375,-0.472,0.468,-0.203,1.53,1.63,1.28,-0.0805,0.883,4.45,3.29,0.236,0.0207,0.796,0.872,0.418,0.629,0.251,2.72
